According to the supplement of paper PMC10849652:
The full data set covers some 7,900 targets. This sample favours those with a hit. About 0.6% of all pairs of compound and target were hits.

Compound: c1cn2cc(-c3ccc4cn[nH]c4c3)nc(Nc3ccc(N4CCOCC4)cc3)c2n1 [entospletinib]
Assay: log2 fold change, soluble protein after heating vs DMSO (PISA); higher = thermal stabilisation; K562 cells, 10 uM, 30 min; active = over 0.2 and 3.5 SD of the protein, either way, in both replicates (recomputed)
Procedure, shortened: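 Values are thermal stability changes relative to control samples and are taken from duplicates. They are stated as log2 fold changes. Before quantification by TMTpro 16plex LC-MS/MS with equalised channel sums, K562 cells at 2×10^6 cells/mL were treated with 10 μM compound for 30 min, heated in aliquots for 3 min across 48°C-58°C, pooled, extracted in PBS with 0.5% NP-40 at 4°C, and centrifuged at 21,000xg for 90 min to give the soluble supernatant.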

Sequence of UniProt P40261 (P40261 whole entry, looked up): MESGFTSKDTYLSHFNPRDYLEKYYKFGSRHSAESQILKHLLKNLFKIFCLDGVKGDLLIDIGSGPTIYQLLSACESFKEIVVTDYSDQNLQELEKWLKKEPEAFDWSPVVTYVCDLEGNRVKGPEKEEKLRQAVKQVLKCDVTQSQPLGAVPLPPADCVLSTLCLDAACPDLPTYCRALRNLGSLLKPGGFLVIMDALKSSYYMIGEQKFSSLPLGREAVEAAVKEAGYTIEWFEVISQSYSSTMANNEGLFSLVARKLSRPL
Sequence of UniProt Q9BUK6 (Q9BUK6 whole entry, looked up): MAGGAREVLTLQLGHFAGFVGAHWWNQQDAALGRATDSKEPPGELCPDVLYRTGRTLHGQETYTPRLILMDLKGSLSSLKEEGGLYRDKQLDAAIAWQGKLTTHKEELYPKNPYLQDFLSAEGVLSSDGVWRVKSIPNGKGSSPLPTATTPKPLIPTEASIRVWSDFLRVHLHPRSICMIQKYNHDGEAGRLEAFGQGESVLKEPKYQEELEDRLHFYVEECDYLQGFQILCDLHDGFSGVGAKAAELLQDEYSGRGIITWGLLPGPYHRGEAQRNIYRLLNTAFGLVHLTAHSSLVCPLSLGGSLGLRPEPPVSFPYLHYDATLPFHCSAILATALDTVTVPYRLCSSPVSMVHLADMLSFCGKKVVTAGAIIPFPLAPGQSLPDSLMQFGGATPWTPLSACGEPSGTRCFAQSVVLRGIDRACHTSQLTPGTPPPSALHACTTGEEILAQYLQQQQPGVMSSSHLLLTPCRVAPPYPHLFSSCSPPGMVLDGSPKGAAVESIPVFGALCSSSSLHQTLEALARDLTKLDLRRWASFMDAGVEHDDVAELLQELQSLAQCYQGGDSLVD
Sequence of UniProt Q99747 (Q99747 whole entry, looked up): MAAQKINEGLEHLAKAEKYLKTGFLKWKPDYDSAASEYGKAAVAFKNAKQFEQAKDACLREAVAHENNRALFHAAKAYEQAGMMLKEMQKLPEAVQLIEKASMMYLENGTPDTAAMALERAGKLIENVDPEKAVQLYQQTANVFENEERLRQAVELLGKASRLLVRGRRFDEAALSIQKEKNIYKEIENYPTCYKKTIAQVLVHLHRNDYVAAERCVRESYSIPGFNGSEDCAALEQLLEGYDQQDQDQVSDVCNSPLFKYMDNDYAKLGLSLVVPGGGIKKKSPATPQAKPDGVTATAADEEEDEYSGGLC
Sequence of UniProt Q9BV86 (Q9BV86 whole entry, looked up): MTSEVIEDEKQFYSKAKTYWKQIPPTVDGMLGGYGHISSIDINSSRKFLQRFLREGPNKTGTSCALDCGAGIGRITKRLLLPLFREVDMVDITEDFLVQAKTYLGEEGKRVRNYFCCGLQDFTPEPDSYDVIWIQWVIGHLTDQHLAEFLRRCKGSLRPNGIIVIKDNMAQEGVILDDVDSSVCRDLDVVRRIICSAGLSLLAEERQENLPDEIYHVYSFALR
Sequence of UniProt Q9NXX6 (Q9NXX6 whole entry, looked up): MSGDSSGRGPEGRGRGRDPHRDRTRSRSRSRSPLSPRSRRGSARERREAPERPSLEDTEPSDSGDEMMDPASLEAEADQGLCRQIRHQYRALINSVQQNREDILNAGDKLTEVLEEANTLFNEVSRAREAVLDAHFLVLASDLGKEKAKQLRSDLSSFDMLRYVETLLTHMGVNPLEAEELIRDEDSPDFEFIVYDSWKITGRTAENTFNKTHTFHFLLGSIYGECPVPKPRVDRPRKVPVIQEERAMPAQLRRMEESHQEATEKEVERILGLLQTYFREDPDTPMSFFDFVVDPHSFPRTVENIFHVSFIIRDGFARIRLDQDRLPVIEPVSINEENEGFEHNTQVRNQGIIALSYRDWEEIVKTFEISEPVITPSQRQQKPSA
Sequence of UniProt O00217 (O00217 whole entry, looked up): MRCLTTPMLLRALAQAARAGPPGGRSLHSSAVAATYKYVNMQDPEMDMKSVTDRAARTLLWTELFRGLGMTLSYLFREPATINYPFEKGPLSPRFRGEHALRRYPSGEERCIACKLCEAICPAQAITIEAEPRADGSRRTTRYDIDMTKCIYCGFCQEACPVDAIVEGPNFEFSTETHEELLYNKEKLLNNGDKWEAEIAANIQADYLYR
Sequence of UniProt Q13423 (Q13423 whole entry, looked up): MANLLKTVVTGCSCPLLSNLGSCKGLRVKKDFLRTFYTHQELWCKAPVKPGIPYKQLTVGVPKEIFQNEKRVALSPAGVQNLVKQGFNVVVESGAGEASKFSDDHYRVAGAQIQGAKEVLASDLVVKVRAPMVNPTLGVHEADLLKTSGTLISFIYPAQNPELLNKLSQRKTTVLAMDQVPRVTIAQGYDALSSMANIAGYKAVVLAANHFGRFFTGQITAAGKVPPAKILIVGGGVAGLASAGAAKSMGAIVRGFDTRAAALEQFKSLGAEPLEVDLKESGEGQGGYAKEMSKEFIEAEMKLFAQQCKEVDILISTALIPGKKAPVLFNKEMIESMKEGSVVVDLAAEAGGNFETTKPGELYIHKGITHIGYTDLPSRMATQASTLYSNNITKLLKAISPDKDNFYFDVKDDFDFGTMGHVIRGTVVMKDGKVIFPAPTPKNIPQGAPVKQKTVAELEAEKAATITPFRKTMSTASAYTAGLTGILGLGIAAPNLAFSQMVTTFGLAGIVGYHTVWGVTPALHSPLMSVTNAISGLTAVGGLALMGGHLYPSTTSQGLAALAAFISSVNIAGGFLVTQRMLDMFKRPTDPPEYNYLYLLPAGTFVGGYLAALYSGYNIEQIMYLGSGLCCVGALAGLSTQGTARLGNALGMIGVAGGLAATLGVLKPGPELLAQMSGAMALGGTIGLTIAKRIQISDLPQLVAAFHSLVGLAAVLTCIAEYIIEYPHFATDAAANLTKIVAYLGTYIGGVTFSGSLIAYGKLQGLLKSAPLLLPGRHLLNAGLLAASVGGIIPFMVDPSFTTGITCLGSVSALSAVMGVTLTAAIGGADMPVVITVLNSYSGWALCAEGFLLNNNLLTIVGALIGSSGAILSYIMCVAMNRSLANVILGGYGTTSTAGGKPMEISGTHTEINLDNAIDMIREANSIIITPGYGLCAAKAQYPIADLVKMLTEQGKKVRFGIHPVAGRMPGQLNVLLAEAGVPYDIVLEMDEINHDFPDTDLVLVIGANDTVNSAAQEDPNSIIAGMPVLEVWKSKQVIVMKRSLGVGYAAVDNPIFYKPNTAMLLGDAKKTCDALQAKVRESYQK
Sequence of UniProt Q6P1R3 (Q6P1R3 whole entry, looked up): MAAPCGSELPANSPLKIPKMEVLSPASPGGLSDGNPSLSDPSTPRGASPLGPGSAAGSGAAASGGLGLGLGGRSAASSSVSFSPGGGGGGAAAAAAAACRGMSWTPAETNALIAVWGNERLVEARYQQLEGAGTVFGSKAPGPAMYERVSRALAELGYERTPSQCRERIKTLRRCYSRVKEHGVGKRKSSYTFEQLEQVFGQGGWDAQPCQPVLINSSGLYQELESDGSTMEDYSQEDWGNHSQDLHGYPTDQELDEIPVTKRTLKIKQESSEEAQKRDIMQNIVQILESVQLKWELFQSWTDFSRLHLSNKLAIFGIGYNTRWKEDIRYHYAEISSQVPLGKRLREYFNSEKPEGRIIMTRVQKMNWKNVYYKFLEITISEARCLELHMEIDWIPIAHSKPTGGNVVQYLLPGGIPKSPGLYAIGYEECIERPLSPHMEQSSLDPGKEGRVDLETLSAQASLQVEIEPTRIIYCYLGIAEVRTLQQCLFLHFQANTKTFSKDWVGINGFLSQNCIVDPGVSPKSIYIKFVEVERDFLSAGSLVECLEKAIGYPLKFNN
Sequence of UniProt Q96T76 (Q96T76 whole entry, looked up): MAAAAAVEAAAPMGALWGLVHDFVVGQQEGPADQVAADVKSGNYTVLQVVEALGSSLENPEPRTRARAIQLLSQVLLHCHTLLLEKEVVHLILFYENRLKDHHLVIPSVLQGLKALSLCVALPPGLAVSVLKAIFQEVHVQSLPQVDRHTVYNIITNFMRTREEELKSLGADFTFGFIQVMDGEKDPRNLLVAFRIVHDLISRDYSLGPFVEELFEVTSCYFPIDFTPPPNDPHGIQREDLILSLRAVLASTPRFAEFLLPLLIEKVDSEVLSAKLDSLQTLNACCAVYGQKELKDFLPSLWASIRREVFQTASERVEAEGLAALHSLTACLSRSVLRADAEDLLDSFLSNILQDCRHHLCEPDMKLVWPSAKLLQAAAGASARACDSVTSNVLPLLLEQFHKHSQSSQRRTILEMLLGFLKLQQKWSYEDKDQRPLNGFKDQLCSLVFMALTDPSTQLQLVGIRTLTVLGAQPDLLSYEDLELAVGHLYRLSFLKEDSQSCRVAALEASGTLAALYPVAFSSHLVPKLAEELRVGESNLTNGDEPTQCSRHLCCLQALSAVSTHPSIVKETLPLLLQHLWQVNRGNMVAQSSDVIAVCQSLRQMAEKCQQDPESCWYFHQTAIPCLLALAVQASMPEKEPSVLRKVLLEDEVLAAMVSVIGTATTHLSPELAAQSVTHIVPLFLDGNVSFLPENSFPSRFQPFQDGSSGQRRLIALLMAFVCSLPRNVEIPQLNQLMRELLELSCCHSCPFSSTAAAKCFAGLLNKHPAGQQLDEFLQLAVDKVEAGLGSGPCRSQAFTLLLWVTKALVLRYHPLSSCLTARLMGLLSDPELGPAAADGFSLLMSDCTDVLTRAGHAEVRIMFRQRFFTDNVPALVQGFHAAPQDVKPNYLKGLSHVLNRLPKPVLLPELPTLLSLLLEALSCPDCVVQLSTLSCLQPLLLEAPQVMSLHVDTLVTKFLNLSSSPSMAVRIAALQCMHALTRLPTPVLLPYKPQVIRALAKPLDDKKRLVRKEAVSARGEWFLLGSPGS
Sequence of UniProt Q6N063 (Q6N063 whole entry, looked up): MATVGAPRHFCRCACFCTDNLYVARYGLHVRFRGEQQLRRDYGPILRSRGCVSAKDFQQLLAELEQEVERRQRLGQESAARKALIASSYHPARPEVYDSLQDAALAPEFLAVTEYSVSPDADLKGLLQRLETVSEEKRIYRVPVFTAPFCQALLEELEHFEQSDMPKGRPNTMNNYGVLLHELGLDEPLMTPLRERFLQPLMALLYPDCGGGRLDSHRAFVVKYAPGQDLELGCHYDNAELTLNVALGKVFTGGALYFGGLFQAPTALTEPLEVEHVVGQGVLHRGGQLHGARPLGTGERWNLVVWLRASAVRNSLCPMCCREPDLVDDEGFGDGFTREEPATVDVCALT

log2 fold change, inactive:
ORC3 isoform 2 (UniProt Q9UBD5) 0.114, OGFOD2 (UniProt Q6N063) -0.003, MSTO1 (UniProt Q9BUK6) -0.068, NMRAL1 (UniProt Q9HBL8) 0.135, NNT (UniProt Q13423) -0.042, NKAP (UniProt Q8N5F7) -0.144, NDUFS8 (UniProt O00217) -0.012, NUP160 (UniProt Q12769) 0.03, NPM3 (UniProt O75607) 0.008, NAPG (UniProt Q99747) 0.037, MRPS27 isoform 2 (UniProt Q92552) -0.029, MPHOSPH10 (UniProt O00566) 0.082, MRPS15 (UniProt P82914) 0.044, NCAPG (UniProt Q9BPX3) 0, MKNK1 (UniProt Q9BUB5) 0.01, NT5DC1 (UniProt Q5TFE4) 0.039, NSMCE4A (UniProt Q9NXX6) -0.048, NPEPPS (UniProt P55786) -0.007, NNMT (UniProt P40261) 0.042, MSANTD2 (UniProt Q6P1R3) -0.364, NTMT1 (UniProt Q9BV86) 0.118, NDUFAF6 (UniProt Q330K2) -0.121, MMS19 isoform 8 (UniProt Q96T76) 0.033
